PubChem BioAssay (NCATS)
Several values for one entry are separate records, joined by “and”; a condition that tells them apart may be missing. Equal entries are not always repeated. Inconclusive results are not listed. Activity calls are given as the source filed them. The call rests on the fitted dose curve; in most records, active means well fitted curve in the direction sought with a large enough effect; inconclusive means small, poorly fitted or top-dose-only effect, or another doubt; inactive means no such curve, though single readings can be large; an effect the other way counts as inactive or inconclusive.

How the values were obtained:
[1] = Cellular Toxicity (caspase-3) Hek293 (AID 664); settings: HEK293 caspase-3 activation, DMSO = 0%, 100 µM tamoxifen = 100%; at 92.2 µM (top of the series);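 further: cells exposed to compound for 16 h at 37 °C before readout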
Outline: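 Activation of caspase-3/7 is measured as increased luminescence from cleaved peptide-aminoluciferin substrate in HEK293 cells treated 16 hours at 37 °C. AC50 values come from Hill-equation fits of concentration-response data.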

[2] = Cellular Toxicity (caspase-3) N2a (AID 665);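 further: compound exposure lasted 16 h at 37 °C before readout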
Outline: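 Plated mouse neuroblastoma N2a cells received titrated compounds for 16 h in complete medium. Caspase activity was then detected with a peptide-aminoluciferin luminescent reagent.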

[3] = Cellular Toxicity (caspase-3) NIH 3T3 (AID 666);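 further: caspase signal read after 16 h compound exposure; 0% = DMSO basal and 100% = 100 µM tamoxifen stimulation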
Outline: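 Concentration-response qHTS in NIH 3T3 mouse fibroblasts scores caspase-3/7 activation as rising luminescence after 16 hr compound exposure. Signals are scaled between DMSO-only and 100 uM tamoxifen.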

[4] = Cellular Toxicity (caspase-3) Renal Proximal Tubule (AID 667);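 further: cells exposed to compound for 16 hours at 37 °C before detection; 0% = DMSO basal and 100% = 10 µM staurosporine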
Outline: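 Caspase 3/7 activation measured by luminescent aminoluciferin release in primary rat proximal tubule cells after 16 hr compound exposure at 37 °C. AC50 from Hill-fitted concentration-response, scaled between DMSO and 10 uM staurosporine.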

[5] = biological target: Cytochrome P450 3A4 (Homo sapiens) (UniProt P08684); experiment: qHTS Assay for Inhibitors and Substrates of Cytochrome P450 3A4 (AID 884); further: on the % scale 0 is the no-effect control and ±100 the full control effect; nearly all actives have a fitted effect of over 50% in size
Outline: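 20 nM human CYP3A4 with 25 uM Luciferin-PPXE (at KM) in 200 mM KPO4, preincubated 10 min with compound; NADPH regeneration started a 60 min RT reaction. Luciferin detected by luminescence, normalized to 57 uM ketoconazole as full inhibition.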

Cytochrome P450 3A4 (Homo sapiens), sequence (P08684 whole entry, looked up): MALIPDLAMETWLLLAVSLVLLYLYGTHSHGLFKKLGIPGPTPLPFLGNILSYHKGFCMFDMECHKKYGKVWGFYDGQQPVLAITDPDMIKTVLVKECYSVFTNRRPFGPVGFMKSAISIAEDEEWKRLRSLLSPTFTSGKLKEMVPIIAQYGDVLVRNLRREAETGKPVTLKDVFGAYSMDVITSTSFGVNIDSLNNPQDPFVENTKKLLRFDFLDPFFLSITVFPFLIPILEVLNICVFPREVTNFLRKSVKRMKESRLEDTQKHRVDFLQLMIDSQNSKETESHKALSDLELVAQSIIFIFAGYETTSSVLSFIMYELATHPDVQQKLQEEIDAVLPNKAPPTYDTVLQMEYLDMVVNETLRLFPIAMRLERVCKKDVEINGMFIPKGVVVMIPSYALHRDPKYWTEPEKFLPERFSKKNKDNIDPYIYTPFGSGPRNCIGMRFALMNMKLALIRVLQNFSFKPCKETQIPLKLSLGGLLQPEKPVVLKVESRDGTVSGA

CC[C@H]1OC(=O)[C@H](C)[C@@H](O[C@H]2C[C@@](C)(OC)[C@@H](O)[C@H](C)O2)[C@H](C)[C@@H](O[C@@H]2O[C@H](C)C[C@H](N(C)C)[C@H]2O)[C@](C)(O)C[C@@H](C)CN(C)[C@H](C)[C@@H](O)[C@]1(C)O
inactive: caspase-3 activation [1] 0.727% | outcome [2] | outcome [3] | outcome [4]

CC(C)O
inactive: caspase-3 activation [1] 1.95% | outcome [2] | outcome [3] | outcome [4] | Potency [5]

Cc1ccc(S(=O)(=O)O)cc1C
inactive: caspase-3 activation [1] 0.165% | outcome [2] | outcome [3] | outcome [4] | Potency [5]

NC(N)=O
inactive: caspase-3 activation [1] 1.05% | outcome [2] | outcome [3] | outcome [4] | Potency [5]

CC1=CC(=O)NS(=O)(=O)O1
inactive: caspase-3 activation [1] -2.78% | outcome [2] | outcome [3] | outcome [4] | Potency [5]

CO/N=C(/C(=O)N[C@@H]1C(=O)N2C(C(=O)O)=C(COC(N)=O)CS[C@H]12)c1ccco1
inactive: caspase-3 activation [1] 0.731% | outcome [2] | outcome [3] | outcome [4] | Potency [5]

C[C@H](CCC(=O)O)[C@H]1CC[C@H]2[C@@H]3[C@H](O)C[C@@H]4C[C@H](O)CC[C@]4(C)[C@H]3C[C@H](O)[C@]12C
inactive: caspase-3 activation [1] -0.41% | outcome [2] | outcome [3] | outcome [4]

ClC(Cl)Cl
inactive: caspase-3 activation [1] 0.0594% | outcome [2] | outcome [3] | outcome [4] | Potency [5]

O=c1n(CC2CO2)c(=O)n(CC2CO2)c(=O)n1CC1CO1 (stereo unspecified)
inactive: caspase-3 activation [1] 3.19% | outcome [2] | outcome [3] | outcome [4] | Potency [5]

Nc1ncnc2c1ncn2[C@H]1CC[C@@H](CO)O1
inactive: caspase-3 activation [1] 2.37% | outcome [2] | outcome [3] | outcome [4] | Potency [5]

c1ccc2ccccc2c1
inactive: caspase-3 activation [1] -0.432% | outcome [2] | outcome [3] | outcome [4] | Potency [5]

O.O.O.O.O.O.O.O=S(=O)([O-])[O-].[Co+2]
inactive: caspase-3 activation [1] -1.13% | outcome [2] | outcome [3] | outcome [4] | Potency [5]

Nc1nccs1
inactive: caspase-3 activation [1] 0.166% | outcome [2] | outcome [3] | outcome [4] | Potency [5]

CCCCO
inactive: caspase-3 activation [1] 0.832% and 0.952% | outcome [2] | outcome [3] | outcome [4] | Potency [5]

CCCCC
inactive: caspase-3 activation [1] 2.68% | outcome [2] | outcome [3] | outcome [4] | Potency [5]

Oc1ccc(/C=C/c2cc(O)cc(O)c2)cc1
inactive: caspase-3 activation [1] -7.92% | outcome [2] | outcome [3] | outcome [4]

C[C@H]1O[C@@H](O[C@H]2[C@@H](O)C[C@H](O[C@H]3[C@@H](O)C[C@H](O[C@H]4CC[C@@]5(C)[C@H](CC[C@@H]6[C@@H]5C[C@@H](O)[C@]5(C)[C@@H](C7=CC(=O)OC7)CC[C@]65O)C4)O[C@@H]3C)O[C@@H]2C)C[C@H](O)[C@@H]1O
inactive: caspase-3 activation [1] -3.59% | outcome [2] | outcome [3] | outcome [4] | Potency [5]

CO
inactive: caspase-3 activation [1] -0.124% | outcome [2] | outcome [3] | outcome [4] | Potency [5]

C[C@H](CCC(=O)O)[C@H]1CC[C@H]2[C@@H]3CC[C@@H]4C[C@H](O)CC[C@]4(C)[C@H]3C[C@H](O)[C@]12C
inactive: caspase-3 activation [1] -1.48% | outcome [2] | outcome [3] | outcome [4]

OCl
inactive: caspase-3 activation [1] 2.43% | outcome [2] | outcome [3] | outcome [4] | Potency [5]

OCc1ccccc1
inactive: caspase-3 activation [1] -0.432% | outcome [2] | outcome [3] | outcome [4] | Potency [5]

NCCN
inactive: caspase-3 activation [1] 0.975% | outcome [2] | outcome [3] | outcome [4] | Potency [5]
